BRCT inh green – blocks human BRCA1 BRCT binding to phosphopeptide, green readout | P38398 | BRCA1 BRCT-phosphopeptide binding, green fluorescence polarization | Potency, µM (titrated, usually from 76.9 µM), for the others: top-dose activity change, negative = inhibition, actives largely listed as inhibitors | 75,000 tested, 0.05% active;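 also: potency is read from the fitted curve at half-maximal effect; plate controls were peptide without protein for full effect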
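Compounds were incubated for 12 min at room temperature with a complex of 100 nM fluorescein-tagged pBACH1 decapeptide and 250 nM His-tagged BRCT protein. Buffer was phosphate pH 7.3 with EDTA, DTT and Tween 20. Disruption of binding lowers the polarization signal.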
Pol III holo inh – blocks replication by bacterial DNA polymerase III holoenzyme; 71,000 tested, 0.25% active; Potency, µM (series often up to 57.1 µM), inactives show at the highest dose activity change, negative = inhibition; reconstituted DNA polymerase III holoenzyme replication, biochemical; AID 603; also: potency is read from the fitted curve at half-maximal effect; % is scaled to controls: 0 for no effect and ±100 for the full control effect
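Reconstituted *E. coli* holoenzyme (0.35 nM Pol III, 1 nM beta, 154 nM SSB, 2 nM primase) was preincubated with compound for 15 min at RT. Synthesis on 1.4 nM ssM13Gori ran 35 min, then was stopped with PicoGreen/EDTA and read as dsDNA fluorescence.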
HEK293 cAMP cs – parental HEK293 cAMP activation (counter-screen); AID 938; 73,000 tested, 2.5% active; parental HEK293 CNG cAMP sensor, membrane potential fluorescence; Potency, µM (series often up to 57.1 µM), without a hit: at the highest dose activation, actives largely listed as activators; also: potency is read from the fitted curve at half-maximal effect; % of control where 0% means no effect; nearly all actives have a fitted effect of over 55% in size
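Counterscreen for endogenous-receptor signalling: CNG-channel HEK 293 cells report cAMP rise by membrane depolarization. After 60 min dye equilibration with 100 uM RO 20-1724, compounds incubated 30 min before bottom-read fluorescence at 590 nm.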
YjeE inh – displaces an ADP probe from E. coli YjeE (TsaE); P0AF67; purified YjeE enzyme, qHTS inhibition assay; Potency, µM; 71,000 tested, 0.05% active; AID 605
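Purified YjeE (10 uM) with BODIPY Texas Red-labeled ADP probe (2 uM); compounds pin-transferred, 15 min at room temperature. Binding inhibition read as decreased fluorescence polarization; ADP titration as control.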
BRCT inh red – disrupts BRCA1 BRCT binding to phosphoprotein, red fluorophore readout | P38398 | BRCT-phosphopeptide binding, red fluorescence polarization | Potency, µM (highest dose often 76.9 µM), without a hit: at the top dose activity change, negative = inhibition, usual class: inhibitors | 75,000 tested, 0.03% active | AID 892; also: % is scaled to controls: 0 for no effect and ±100 for the full control effect
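Fluorescence polarization: 100 nM His-tagged BRCA1 BRCT with 100 nM TAMRA-labelled phospho-BACH1 decapeptide, phosphate buffer pH 7.3 with 150 mM NaCl, DTT, 0.01% Tween 20; 12 min RT. Binding inhibition seen as FP decrease.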
TSHR agonist – TSH receptor (human) agonism | Potency, µM (highest dose often 57.1 µM), for inactives: at the highest dose activation, most hits filed as activators | 73,000 tested, 0.48% active | P16473 | HEK293-CNG-TSHR cells (CNG channel as cAMP sensor), membrane potential dye, cAMP; active = well fitted activation curve with a large enough effect in the main read-out, with a control signal flat, not every such curve was filed as active; inconclusive = small, poorly fitted or top-dose-only effect, or a change in a side signal; inactive = no such curve, though single readings can be large or run the other way; % of control where 0% means no effect;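 also: the control signal comes from parental cells without the receptor; potency is read from the fitted curve at half-maximal effect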
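HEK 293 cells stably expressing TSHR and a modified CNG channel, with CNG-only parental cells as counterscreen, were preloaded 60 min at room temperature with membrane potential dye containing 100 uM RO 20-1724. Compound exposure was 30 min, and depolarization was read as fluorescence at 590 nm.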
* = called active by the depositor; i = inactive; ? = inconclusive; . = no result given; [ ] = remark or other dose. The list is not random: actives were taken first. Their share in the collection is about 3.2%. Unless noted, calls follow the shape of the dose curve; as a rule, active = well fitted curve in the direction sought with a large enough effect; inconclusive = small, poorly fitted or top-dose-only effect, or another doubt; inactive = no such curve, though single readings can be large; an effect the other way counts as inactive or inconclusive.

SMILES	BRCT inh green	Pol III holo inh	HEK293 cAMP cs	YjeE inh	BRCT inh red	TSHR agonist
CC1(C)C(O)C=C[C@@]2(C)C1CC(=O)O[C@@]1(C)C3=CC(=O)OC(c4ccoc4)[C@]3(C)CCC21 (some centres not stated)	-2%[3.08 µM]	.	.	.	-1%	.
Cc1ccc(Cn2c(-c3nonc3N)nc3ccccc32)cc1	-1%	-5%	32µM*	i	0%	?
O=C(c1csnn1)N1CCC[C@@]2(CCN(Cc3ccccc3)C2)C1	-2%	-4%	?	i	0%	?
COc1cccc(C(=O)NC2=NCCS2)c1OC	0%	-3%	-3%	i	-1%	-5%
CCCC(c1nnnn1C(C)(C)CC)N1CCN(C2CCCC2)CC1 (configuration not stated)	-1%	4%	1µM*	i	-2%	?
Cc1ccc(SCCNS(=O)(=O)c2ccc(F)cc2)cc1	-1%	2%[11.4 µM]	18%[11.4 µM]	i	-1%	1µM*
O=C(c1ccco1)N1CCC2(CCCN(c3ccncc3)C2)CC1	-3%	0%	5%	i	-1%	13%
CC1=C(C(=O)Nc2ccccc2)C(c2ccc3c(c2)OCO3)C2=C(CCCC2=O)N1 (configuration not stated)	-3%	-5%	16µM*	i	-1%	?
COc1ccc(OC)c(NC(=O)CSCc2cnn(-c3ccccc3)c2-n2cccc2)c1	0%	2%	25µM*	i	-1%	?
O=C1C=CC2(OCCCO2)C(Br)=C1	0%[15.4 µM]	.	-3%[11.4 µM]	.	1%[15.4 µM]	-4%[11.4 µM]
Cc1cc(S(=O)(=O)Nc2ccccc2C(=O)O)ccc1F	-2%	.	1%	.	-1%	2%
CCc1c(C)nc(SCC(=O)c2ccc(C)c(C)c2)[nH]c1=O	-3%	-4%	25µM*	i	0%	?
O=C(c1cccc(F)c1)N1CCC2(CC1)CCN(c1ccncc1)CC2	-3%	-6%	4µM*	i	0%	?
N#Cc1ccccc1NC(=O)c1ccc(-c2ccccc2Cl)o1	-2%	-1%	25µM*	i	-4%	?
N#Cc1cccc(-c2nccc(-n3ccnc3)n2)c1	-2%	3%	-14%	i	-3%	-10%
COC(=O)NC(c1ccccc1)[C@@]1(C(=O)OC)CCCC1=O (some centres not stated)	-2%[15.4 µM]	.	9%[11.4 µM]	.	1%[15.4 µM]	11%[11.4 µM]
CCN(c1cccc(C(F)(F)F)c1)S(=O)(=O)c1ccc2c(c1)CCN2C(=O)C1CC1	0%	-2%	25µM*	i	-1%	?
CC(C)C(NC(=O)c1ccccc1NC(=O)c1ccco1)C(=O)O (configuration not stated)	-2%	13%	32µM*	i	-1%	?
COc1ccc(-n2cnnc2SCC(=O)c2cc(C)n(Cc3cccs3)c2C)cc1	0%	-8%	25µM*	i	-1%	?
c1ccc(-c2noc(CSc3nnnn3-c3ccccc3)n2)cc1	-4%	3%	?	i	1%	?
Cc1nc2ccccc2c(=O)n1/N=C/c1c(O)ccc2oc3c(c12)CCCC3	0%	-10%	16µM*	i	0%	?
CN(C(=O)c1ccc(NC(=O)c2cnccn2)cc1)C1CCCCC1	-2%	0%	-4%	i	2%	5%
CCOc1ccc(N(CC(=O)NCc2ccc(F)cc2)S(=O)(=O)c2c(C)noc2C)cc1	-1%	-2%	8%	i	0%	13%
CCc1nnc(NC(=O)CSc2nc3c(cc2C#N)CCC3)s1	-1%	0%	6%	i	-1%	-9%

Compound activity (PubChem BioAssay)
